Test results as given in PubChem BioAssay (NCATS).
Records with an inconclusive call do not appear. Unmarked numbers belong to inactive results. The call rests on the fitted dose curve.

assay: Cell Viability - SK-N-SH (AID 435); settings: SK-N-SH neuroblastoma cell viability qHTS;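 further: compound exposure lasted 40 h at 37 °C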
How it was run: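 Luminescent ATP signal served as the viability read-out after 40 hours of compound treatment of human neuroblastoma SK-N-SH cells. Concentration-response data, scaled between DMSO and 100 uM tamoxifen, gave AC50 values by standard Hill modeling.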
Potency means the concentration at half of the fitted maximal effect.

SMILES	Potency [µM]
C=C(C)OC(C)=O	> 92
NC(=O)NC(N)=O	> 92
CC(=O)Nc1ccccc1C	> 92
CCc1ccccc1O	> 92
Cc1cccc(C)c1	> 92
O=C(O)c1ccccc1[N+](=O)[O-]	> 92
C=CCCCCCCC=C	> 92
Cc1ccc2c(c1[N+](=O)[O-])C(=O)c1ccccc1C2=O	> 92
CC(C)(C)OC=O	> 92
CC(C)(c1cc(Br)c(OCC(Br)CBr)c(Br)c1)c1cc(Br)c(OCC(Br)CBr)c(Br)c1 (stereo not given)	> 92
CCCCCCCCCCCCC1CO1 (stereo not given)	> 92
CCCOCC(C)O (stereo not given)	> 92
Cc1c(N)cccc1[N+](=O)[O-]	> 92
Nc1ccccc1[N+](=O)[O-]	> 92
O=C(O)c1c(Cl)cccc1Cl	> 92
Nc1nc(-c2ccccc2)cs1	> 92
CCC(C)=O	> 92
Nc1c(Cl)cc(Cl)cc1Cl	> 92
CCOc1ccccc1N	> 92
O=Cc1ccc(CO)o1	> 92
C=C(C)C(=O)OCC(C)O (stereo not given)	> 92
Nc1ccc(Cl)cc1[N+](=O)[O-]	> 92
CCCCC=O	> 92
COC(=O)c1ccccc1	> 92
CC(=C/C=C/C(C)=C/C=C/C=C(C)/C=C/C=C(C)/C=C/C(=O)O)/C=C/C(=O)O	> 92
